This excerpt belongs to a sample that is enriched for hits.
HIV RNase H inh = blocks HIV-1 RNase H cleavage of RNA/DNA duplex | 65,000 compounds, 1.9% hits | AID 565 | inhibition, % at 10 µM | RT-RNase H RNA/DNA duplex cleavage, fluorescence | P04585; in the data active = inhibition above about 50%
RmlC RmlD mix = RmlC/RmlD inhibition, mixture screen | RmlC/RmlD coupled enzyme inhibition, 384-well mixture HTS | inhibition, % at 5.5 µM | 110,000 compounds, 0.39% hits | AID 1532; in the data active = inhibition above about 30%, passing the limit was not always enough
* marks the source's active call; other numbers are inactive results; . = not tested or not shown; + = active, no number.

SMILES	HIV RNase H inh	RmlC RmlD mix
COc1ccc(C2CC(=O)N3CN(Cc4ccco4)CSC3=C2C#N)cc1 (stereo not given)	20	-35
COc1ccc(CNS(=O)(=O)c2ccccc2Br)cc1	.	1
O=C(O)C1=C[C@@H](c2ccc(C(F)(F)F)cc2)C[C@@H](OCCCCO)O1	.	-13
CCN(CC)c1ccc(/C=N/N2CCOCC2)cc1	.	0
CCOC(=O)c1sc(NC(=O)CSc2n[nH]c(-c3ccc(Cl)cc3Cl)n2)c(C#N)c1C	.	-8
COc1ccc(S(=O)(=O)Nc2cc(C)c(O)cc2C(C)C)cc1	55*	-42
Clc1ccc(-c2nn3c(Cn4cnc5ccccc54)nnc3s2)c(Cl)c1	71*	.
CO/C([O-])=N/c1c[n+](-c2ccc(C)cc2)no1	3	-1
S=C1SCN(Cc2ccccn2)CN1Cc1ccco1	52*	7
COc1ccc(C2/C=C\CN(C(=O)NC34CC5CC(CC(C5)C3)C4)CC(=O)N2Cc2ccc(F)cc2)cc1 (stereo not given)	.	7
O=C1c2ccccc2S(=O)(=O)c2cc(C(=O)N3CCC(C(=O)N4CCCCC4)CC3)ccc21	.	12
COC(=O)Oc1c(Br)c(=O)oc2ccccc12	-20	30*
Cc1ccc(-n2c(SCC(=O)NCc3ccco3)nc3sc(C)c(C)c3c2=O)cc1	55*	3
CCC1CCc2c(sc(NC(=O)c3ccoc3C)c2C(N)=O)C1 (stereo not given)	53*	-3
CCOC(=O)c1ccccc1NC(=O)CN(c1ccccc1)S(=O)(=O)N(C)C	-14	-6
COc1ccc(-c2nnc(CSc3nc4ccccc4c(=O)n3CC3CCCO3)o2)cc1OC (stereo not given)	-18	.
CCc1cc(=O)oc2c(C)c(O)c(CN3CCCCC3)cc12	0	93*
CCOC(=O)c1c(-c2ccco2)csc1N	56*	-6
CCCCn1nnnc1SCC(=O)N(CC)CC	.	3
COc1ccc(-c2ccc(=O)n(CC(=O)N3CCN(c4ccccc4OC)CC3)n2)cc1	-6	.
COc1ccc(C2C=C(c3ccccc3)Nc3nc(NC(C)=O)nn32)cc1 (stereo not given)	.	40*
Cc1ccc(NC(=O)Nc2ccccc2C#N)c(Cl)c1	.	29
CCCN(CCC)C(=O)CSc1nc2ccccc2c(=O)n1C1CCCC1	-8	-2
Cc1ccc(-c2nnn(CC(=O)N(c3ccccc3)C(C(=O)NC3CCCC3)c3ccco3)n2)o1 (stereo not given)	60*	-8
N=c1c(-c2nc3ccccc3[nH]2)cc(C(=O)c2cccs2)nn1-c1ccc(Cl)cc1	.	-16
SMILES	HIV RNase H inh	RmlC RmlD mix
CC1=C(CC[C@@H](C)CO)OC2CC3C4CCC5CC(O)CCC5(C)C4CC(=O)C3(C)C12 (stereo not given in full)	.	-8
COc1ccc2c3c(cccc13)NN=C2C	57*	.
COc1cc2[nH]c(=O)n(CCC(=O)N3CC=C(c4ccccc4)CC3)c(=O)c2cc1OC	.	-14
Nc1c(C(=O)Nc2ccc(Br)cc2)sc2nc(-c3ccco3)ccc12	.	-37
COC(=O)C1=CN(CC2CCCO2)C=C(C(=O)OC)C1c1ccsc1 (stereo not given)	-22	58*
Cc1ccc(Cn2c(=S)[nH]c3ccc(N4CCOCC4)cc3c2=O)o1	64*	14
COc1ccc(CNC(=O)CCCCCn2c(SCC#N)nc3cc4c(cc3c2=O)OCO4)cc1	57*	6
O=C1NC2CCc3nc4ccccc4c(=O)n3C2=Nc2ccccc21 (stereo not given)	.	6
Nc1nnnn1/N=C/c1ccc(O)cc1	.	9
CCOc1ccc(OCCSc2nnnn2C2CCCCC2)cc1	-29	.
CCOc1cccc(-c2nnc3sc(-c4cc(OC)c(OC)c(OC)c4)nn23)c1	-3	.
N#CC1=C2SCN(Cc3ccccc3)CN2C(=O)CC1c1ccccc1F (stereo not given)	61*	-3
O=C(COC(=O)c1ccc2c(c1)OCO2)NCc1ccc(Cl)cc1	10	-12
Cc1nn(C(=O)c2cccs2)c(C)c1CN1C(=O)c2ccccc2C1=O	64*	-6
O=C(COc1ccc(S(=O)(=O)N2CCOCC2)cc1)Nc1ccc(Cl)c(C(F)(F)F)c1	-1	13
O=C1c2ccccc2C(=O)N1Cc1nc2ccccc2c(=O)n1CCCn1ccnc1	-10	-15
CCCc1cc(C(=O)Nc2sc(C)c(CC)c2C#N)no1	53*	.
COc1ccc(C2CC(=O)N3CN(c4ccccc4F)CSC3=C2C#N)cc1OC (stereo not given)	59*	-3
COc1cccc(C2NC(=O)NC(C)=C2C(=O)OCCSC)c1OC (stereo not given)	2	8
Cc1cc(C)c(S(=O)(=O)N2CCOC2CNC(=O)C(=O)NCc2ccco2)c(C)c1 (stereo not given)	.	-11
CCN(CC)S(=O)(=O)c1cc(C(=O)n2cccn2)c(Cl)cc1Cl	-1	-7
COC(=O)C1(Cc2ccc(O)c(CC3OC3(C)C)c2)OC(=O)C(O)=C1c1ccc(O)cc1 (stereo not given)	.	6
COC(=O)/C(C#N)=C1/SC=C(C)N1c1ccccc1	-8	1
CCN(CC)C(=O)c1sc2nc(-c3cccs3)cc(-c3cccs3)c2c1N	52*	.
Cc1ccn(C(=O)c2cc3cc(Cl)ccc3oc2=O)n1	.	1
SMILES	HIV RNase H inh	RmlC RmlD mix
Nc1cc(=O)[nH]c(=O)n1CC1CC1	.	6
CCN1CCN(CCCNC(=O)c2cc3cc4ccc(OC)cc4nc3o2)CC1	-34	.
CCOC(=O)Cn1c(=O)oc2cc(S(=O)(=O)Nc3ccc(N(CC)CC)cc3C)ccc21	50*	6
O=C(CSc1ncnc2c1oc1ccccc12)NCc1ccco1	-8	-4
CC(=O)Nc1cccc(Oc2cc(C#N)c(C#N)cc2N2CCCCCC2)c1	-27	-15
CC[C@@]1(O)C(=O)OCc2c1cc1n(c2=O)Cc2cc3c(N)cccc3nc2-1	.	13
N#CC1=C2SCN(Cc3ccccc3)CN2C(=O)CC1c1cccs1 (stereo not given)	65*	3
CCO[C@H]1OC(C(=O)NCc2ccccc2)=C[C@@H](C(C)(C)C)[C@@H]1CCCO	.	2
CC1=C(C#N)C(c2ccoc2)C(C(=O)OCc2ccccc2)=C(N)S1 (stereo not given)	-47	3
CCOc1ccc(N2C(=O)c3cccnc3C2Nc2ccc(Cl)cc2)cc1 (stereo not given)	20	-5
C=C1CCC(C)C(C)(CCC2=CCOC2=O)C/C=C\C=C/1C(=O)O (stereo not given)	.	4
CCOC(=O)c1c(-c2ccccc2)csc1NC(=O)c1nn(CC)cc1Br	67*	131
O=c1c2cc(N3CCOCC3)ccc2[nH]c(=S)n1Cc1ccco1	55*	-49
CC1CCN(Cc2nc3c(c(=O)n(C)c(=O)n3C)n2CCN2CCOCC2)CC1	-5	.
CCN(CC)c1cccc(OC2=NS(=O)(=O)c3ccccc32)c1	55*	125
CCCc1nnc(NC(=O)CN2C(=O)c3ccccc3C2=O)s1	.	-18
O=C(Nc1ccc(N2CCCC2)cc1)c1cccc(F)c1	59*	7
Cc1ccc(CS(=O)(=O)CCC(=O)N2CCOCC2)cc1	-15	.

Screening data (PubChem)
